# Test results as given in PubChem BioAssay.
# Values without a mark were called inactive. Active and inactive are the calls of the source. Rule as the data show it, unless noted: active = inhibition above about 42%; inactive = the rest.
# Columns and labels:
# [1] = StAR promoter reporter inhibitors, counter-screen for LRH-1 inverse agonist project, cell-based, luminescence, high throughput (AID 651611; in the data active = inhibition above about 28%); settings: StAR promoter luciferase reporter counterscreen, at 3.6 µM, stronger effect = higher value
# [2] = molecular target: Nuclear receptor subfamily 5 group A member 2 (Homo sapiens) (UniProt O00482); test: LRH-1 (NR5A2) inverse agonists, retest, confirmation, cell-based, luminescence (AID 651613); settings: cell-based LRH-1 luciferase reporter, inverse agonism; at 3.6 µM; stronger effect = higher value;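 also: HEK293T cells co-transfected with LRH-1 and StAR promoter luciferase reporter; 0% = vehicle wells and 100% = parental cells lacking receptor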
# [3] = molecular target: Steroidogenic factor 1 (Homo sapiens) (UniProt Q13285); test: SF1 (NR5A1) inverse agonists, counter-screen for LRH-1 inverse agonist project, cell-based, luminescence, high throughput (AID 651614; in the data active = inhibition above about 44%;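 also: cells cotransfected with StAR promoter reporter and SF1 expression vector; 0% = vehicle on cells with receptor and 100% = vehicle on cells lacking receptor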); settings: cell-based SF1 luciferase reporter, at 3.6 µM, stronger effect = higher value
# [4] = VP16 transactivation reporter inhibitors, counter-screen for LRH-1 inverse agonist project, cell-based, luminescence, high throughput (AID 651615; in the data active = inhibition above about 33%); settings: Gal4-VP16 luciferase reporter cells, at 3.6 µM, stronger effect = higher value
# Nuclear receptor subfamily 5 group A member 2 (Homo sapiens), sequence (O00482 whole entry, looked up): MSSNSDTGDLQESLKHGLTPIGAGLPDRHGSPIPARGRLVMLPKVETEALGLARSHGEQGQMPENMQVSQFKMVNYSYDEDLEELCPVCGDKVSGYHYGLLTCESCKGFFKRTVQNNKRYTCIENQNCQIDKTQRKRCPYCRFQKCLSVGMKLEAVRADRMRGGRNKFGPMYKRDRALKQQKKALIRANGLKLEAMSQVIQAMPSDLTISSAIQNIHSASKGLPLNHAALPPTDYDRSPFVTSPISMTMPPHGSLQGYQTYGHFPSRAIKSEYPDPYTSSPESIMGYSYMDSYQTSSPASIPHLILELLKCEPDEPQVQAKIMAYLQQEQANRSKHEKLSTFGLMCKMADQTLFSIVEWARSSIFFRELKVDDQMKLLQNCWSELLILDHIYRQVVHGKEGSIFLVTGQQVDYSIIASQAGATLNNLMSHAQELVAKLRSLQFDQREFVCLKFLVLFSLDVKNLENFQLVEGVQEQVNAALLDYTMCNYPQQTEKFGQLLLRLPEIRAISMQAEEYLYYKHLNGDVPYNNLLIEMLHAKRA
# Steroidogenic factor 1 (Homo sapiens), sequence (Q13285 whole entry, looked up, the tested form may be a part): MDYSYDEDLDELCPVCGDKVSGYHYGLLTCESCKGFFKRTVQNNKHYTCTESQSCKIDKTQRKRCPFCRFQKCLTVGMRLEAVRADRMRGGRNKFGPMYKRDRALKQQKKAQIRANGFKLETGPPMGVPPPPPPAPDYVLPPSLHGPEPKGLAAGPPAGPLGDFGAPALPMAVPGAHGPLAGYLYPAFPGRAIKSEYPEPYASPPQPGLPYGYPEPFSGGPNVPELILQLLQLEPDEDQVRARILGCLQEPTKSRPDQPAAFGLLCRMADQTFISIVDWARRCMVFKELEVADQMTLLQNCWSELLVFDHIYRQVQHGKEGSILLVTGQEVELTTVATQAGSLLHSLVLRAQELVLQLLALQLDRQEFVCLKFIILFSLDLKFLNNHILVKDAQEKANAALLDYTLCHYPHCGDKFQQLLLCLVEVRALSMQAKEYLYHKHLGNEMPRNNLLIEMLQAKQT
SMILES,inhibition [1],inhibition [2],inhibition [3],inhibition [4]
CCOC(=O)CC1CCCCN1C(=O)c1cc(COc2cccc3cnccc23)on1 (stereo unspecified),39% (active),58.9% (active),62.1% (active),61.4% (active)
Cc1ccc(SCC(=O)Nc2ccc(N3CCOCC3)cc2)c(C)c1,16.4%,63.3% (active),56.5% (active),-1.3%
COc1cc2c(cc1OC)C(c1ccc(-c3ccc(Cl)cc3Cl)o1)=NCC2,36.4% (active),58.4% (active),61% (active),62.5% (active)
COc1ccc(CN(C)C(=O)CCl)cc1,14.9%,53.5% (active),52.9% (active),-5.19%
COc1ccc(NC(=O)CSc2nc(N)c(-c3ccccc3)c(=O)[nH]2)cc1,9.25%,63.2% (active),57.5% (active),-7.75%
COc1cc(NC(=O)c2ccc([N+](=O)[O-])o2)ccc1NC(=O)c1cccs1,30.9% (active),61.1% (active),61.9% (active),-9.17%
Cc1cccc(-n2ncc3c2CCCC3NC(=O)C2(C(N)=O)CC2)c1C (stereo unspecified),16.4%,55% (active),48.4% (active),50% (active)
COc1ccc(NC(=O)CSc2ncnc3[nH]ncc23)cc1,7.25%,60.5% (active),54.4% (active),-6.96%
CN(C)CCNC(=O)c1cccc2nc3cccc(F)c3nc12,63.9% (active),81.5% (active),72.1% (active),55% (active)
COc1cc(/C=N/n2nnnc2N)ccc1OCc1c(C)no[n+]1[O-],9.05%,54.4% (active),42.6%,10.5%
Cc1ccc(-c2csc(NC(=O)c3ccc([N+](=O)[O-])o3)n2)cc1,3.07%,57.5% (active),54.4% (active),-19.4%
O=C(COc1ccc2c3c(c(=O)oc2c1)CCCC3)NCCN1CCOCC1,0.51%,41.4% (active),23.5%,-1.02%
COc1ccc(/C=C2/C(=O)OCc3cc(OC)c(OC)cc32)cc1,36.9% (active),56.4% (active),57.9% (active),23.4%
CC1(C(=O)NCc2ccc(Cl)cc2)CCN1C(=O)Cc1ccc(Cl)cc1Cl (stereo unspecified),16%,44.1% (active),46.5% (active),4.22%
COc1ccc(-c2cnc3c(NC=O)cc(-c4ccc(S(C)(=O)=O)cc4)cn23)cc1OC,-4.42%,63% (active),58.1% (active),30.2%
COc1ccccc1OCc1nnc(SCC(=O)Nc2ccc(N3CCOCC3)cc2)n1C,-2.38%,17.9%,29.6%,-11.3%
CC(=O)NC(Cc1c[nH]c2ccccc12)C(=O)OCC(=O)Nc1ccc2c(c1)OCO2 (stereo unspecified),12.4%,56.8% (active),56.7% (active),-12.7%
Cc1c(NC(=O)C(C)OC(=O)c2ccc([N+](=O)[O-])s2)c(=O)n(-c2ccccc2)n1C (stereo unspecified),20%,23.3%,19.4%,-10.5%
CCc1cccc2sc(N3CCN(C(=O)c4ccc([N+](=O)[O-])o4)CC3)nc12,3.02%,57.7% (active),52.5% (active),17.4%
COc1ccc(N=C2NN=C(c3c(C)[nH]c4ccccc34)CS2)cc1,-7.38%,43.1% (active),32.1%,-7.14%
COc1ccc(CCNC(=O)CN2C(=O)NC3(CCCCC3)C2=O)cc1,11%,53.9% (active),54% (active),-6.08%
N=c1sccn1CC(=O)Nc1ccc(S(N)(=O)=O)cc1,17.1%,54.1% (active),50.5% (active),-2.17%
Cc1ccc(NC(=O)COC(=O)CCC2CCCC2)c(Br)c1,5.75%,40.9%,46.2% (active),-5.49%
O=C(c1ccco1)N1CCN(C(=O)c2ccc(COc3ccc(Cl)cc3Cl)o2)CC1,5.02%,49% (active),46.2% (active),-11.1%
